# “And” between values parts separate entries of the source, which are not always exact repeats. Equal entries are not always repeated. Records with an inconclusive call do not appear. The source made the active and inactive calls. Unless noted, no cut-off is given here; in the data, nearly all actives have AC50 up to about 26 µM.
# Columns and labels:
# [1] = Wnt pathway potentiators raising nuclear beta-catenin – imaging, WNT3A-conditioned medium, mouse C2C12, NPC library, primary screen (AID 1117326; in the data active = nuclear beta-catenin stimulation mostly above about 4.2%, no sharp cut-off; inactive = mostly below about 10%; note: reference of the scale not given here); conditions: stronger effect = higher value
# [2] = stimulators of insulin release from INS-1E, primary screen, cell-based, 5 mM glucose, NPC library (AID 1117329;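 active = compound raises insulin release from rat beta cells at 5 mM glucose, no numeric limit stated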; note: reference of the scale not given here); conditions: rat INS-1E insulin secretion, at 10 µM, stronger effect = higher value
# [3] = growth inhibition of GSK3B-pretreated HCT116 cells – cell-based, CellTiter-Glo, 0.2 to 20 µM (AID 1117336;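 active = compounds lowering colon cancer cell viability after pretreatment blocking the GSK3B kinase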); conditions: HCT116 viability after GSK3B inhibitor, at 20 µM, stronger effect = higher value
# [4] = inhibition of endothelial tube formation, primary screen, imaging, VEGF stimulated, CD31 staining, tube area, NPC library (AID 1117340;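 active = compound that reduces growth-factor-driven endothelial tube area in a mixed cell culture, no cutoff stated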); conditions: VEGF-stimulated ADSC/ECFC co-culture, at 10 µM, stronger effect = higher value
# [5] = GLP1 release stimulators, primary, NCI-H716, NPC library (AID 1117341;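 active = compound raises GLP1 secretion from the human gut endocrine cells, with no numeric limit stated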; note: reference of the scale not given here); conditions: NCI-H716 cells, at 10 µM, stronger effect = higher value
# [6] = HCT116 colon cancer cell growth inhibition, primary screen, CellTiter-Glo luminescence, NPC library (AID 1117342;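 active = compounds that lower survival of HCT116 colon cancer cells in the luminescence readout, no numeric limit stated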); conditions: at 20 µM (top of the series)
# [7] = reduced SW480 viability measured with CellTiter-Glo, NPC library, primary (AID 1117343;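 active = compounds that lower viability of the colon cancer cells in the luminescence readout, with no numeric limit stated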); conditions: CellTiter-Glo luminescence; at 20 µM (top of the series) unless noted
# [8] = NPC library primary testing for decreased DLD-1 cell viability via CellTiter-Glo (AID 1117346;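 active = compounds that lower survival of DLD-1 colon cancer cells in the luminescence readout, no cutoff given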); conditions: DLD-1 viability, CellTiter-Glo luminescence; at 20 µM (top of the series)
# [9] = viability loss in pontine glioma line – cell-based, SU-DIPG-XIII, MIPE4.0, CellTiter-Glo, qHTS, dose response (AID 1347061; cut-off not given, nearly all actives have AC50 up to about 37 µM;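 note: cells exposed to compound for 48 hours before readout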); conditions: CellTiter-Glo ATP luminescence
# [10] = viability loss in pontine glioma line – cell-based, SU-DIPG-IV, MIPE4.0, CellTiter-Glo, qHTS, dose response (AID 1347063; cut-off not given, nearly all actives have AC50 up to about 30 µM;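 note: compound exposure lasted 48 hours before the viability readout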); conditions: CellTiter-Glo ATP luminescence
# [11] = viability loss in pontine glioma line – cell-based, SU-DIPG-XXV, MIPE5.0, CellTiter-Glo, qHTS, dose response (AID 1347065); conditions: CellTiter-Glo ATP luminescence;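 note: cells exposed to compound for 48 hours before ATP readout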
# [12] = growth inhibition of DIPG cells – cell-based, MIPE4.0 library, CellTiter-Glo luminescence, qHTS (AID 1347066; cut-off not given, nearly all actives have AC50 up to about 30 µM;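 note: cells exposed to compound for 48 hours before readout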); conditions: SU-DIPG-VI viability, CellTiter-Glo ATP luminescence
# [13] = growth inhibition of DIPG cells – cell-based, MIPE5.0 library, qHTS (AID 1347068; cut-off not given, nearly all actives have IC50 up to about 30 µM;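 for IC50: cells exposed to compound for 48 hours before viability readout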); conditions: SU-DIPG-XXV viability
# [14] = viability loss with induced miR-34 in A549 – imaging, A549 dox-inducible miR-34, nuclei and caspase counts, primary screen (AID 1347080;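 active = compounds whose cell count with miR-34 switched on is under 0.7 times the count with it off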); conditions: A549 miR-34 inducible, Hoechst nuclei count, 48 h
# [15] = galactose survival enhancers in mitochondrial complex I cybrids – cell-based, galactose medium, ATP luminescence, primary screen (AID 1645843;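 active = z-score of at least 1.8 in each of two replicates, scored against plate mean and spread of sample wells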;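 note: positive z means more ATP and so rescue of galactose-driven cybrid death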); conditions: complex I mutant cybrid cells, 72 h, stronger effect = higher value
# [16] = P. berghei load reduction in hepatocytes – cell-based, HepG2, luciferase luminescence, HepG2 viability, primary screen (AID 624349; in the data active = parasite load remaining mostly below about 12%, no sharp cut-off; inactive = mostly above about 10%;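 note: 100% = mean of DMSO negative control wells on the same plate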); conditions: P. berghei liver stage in HepG2, luciferase luminescence, concentration not given here; parasite load remaining: stronger effect = lower value; viability: measured here: HepG2 viability without parasites
# [17] = JHH-DIPG-1 glioma cell viability, MIPE5.0 library, CellTiter-Glo luminescence, qHTS (AID 1347067); conditions: JHH-DIPG-1 glioma viability, CellTiter-Glo ATP luminescence;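 note: cells exposed to compound for 48 hours before readout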
# [18] = MELAS cybrid and Rieske KO viability enhancers – cell-based, MELAS cybrids, Rieske KO mouse fibroblasts, CellTiter-Glo, primary screen (AID 1508586;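 active = mean z-score across replicates of 1.96 or higher in either the MELAS or the Rieske mutant cell line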;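 note: z relative to plate mean and SD of compound and empty wells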); conditions: low glucose
# [19] = viability loss in pontine glioma line – cell-based, JHH-DIPG-1, MIPE4.0, CellTiter-Glo, qHTS, dose response (AID 1347062; cut-off not given, nearly all actives have AC50 up to about 27 µM); conditions: JHH-DIPG-1 viability, CellTiter-Glo ATP luminescence
# [20] = stronger effect = lower value, cell number ratio, induced over uninduced
# [21] = measured here: relative caspase fold change +Dox/-Dox
# [22] = measured here: total cells with miR-34 induction, stronger effect = lower value
# [23] = measured here: total cells without miR-34 induction
# [24] = MELAS cybrid survival, CellTiter-Glo 48 h, stronger effect = higher value
# [25] = Rieske KO mouse fibroblast survival, CellTiter-Glo 72 h
smiles,measurement,setting,value
c1cnc2cc3c(cc2n1)C1CNCC3C1,nuclear beta-catenin stimulation,[1]; at 10 µM,-1.2% (inactive)
same,nuclear beta-catenin stimulation,"[1]; stimulation, at 2 µM",-0.4%
same,insulin secretion stimulation,[2],0.7% (inactive)
same,viability decrease,[3],-3.9% (inactive)
same,tube area decrease,[4],23.1% (inactive)
same,GLP1 secretion stimulation,[5],-4% (inactive)
same,inhibition of viability,[6],-2.57% (inactive)
same,viability decrease (inhibition),[7],9.4% (inactive)
same,viability decrease (inhibition),[8],-12.7% (inactive)
same,outcome,[9],inactive
same,outcome,[10],inactive
same,outcome,[11],inactive
same,outcome,[12],inactive
same,outcome,[13],inactive
same,fold change,[14]; [20],1.05 (inactive)
same,fold change,[14]; [21],1.76
same,cell count,[14]; [22],11200
same,cell count,[14]; [23],10600
same,z-score,[15],0.205 (inactive)
Clc1ccc(C(Cn2ccnc2)OCc2c(Cl)cccc2Cl)c(Cl)c1 (configuration not stated),parasite load remaining,[16],26.3% (inactive) and 91.5% (inactive)
same,viability,[16],46.9% and 87.2%
same,nuclear beta-catenin stimulation,[1]; at 10 µM,1.3% (inactive)
same,nuclear beta-catenin stimulation,"[1]; stimulation, at 2 µM",-1.1%
same,insulin secretion stimulation,[2],3.1% (inactive)
same,viability decrease,[3],110% (active)
same,tube area decrease,[4],107% (active)
same,GLP1 secretion stimulation,[5],35.3% (active)
same,inhibition of viability,[6],113% (active)
same,viability decrease (inhibition),[7],132% (active)
same,viability decrease (inhibition),[8],101% (active)
same,AC50,[11],23.5 µM (active)
O=[N+]([O-])c1cncn1CCN1CCOCC1,nuclear beta-catenin stimulation,[1]; at 10 µM,-1.1% (inactive)
same,nuclear beta-catenin stimulation,"[1]; stimulation, at 2 µM",0.4%
same,insulin secretion stimulation,[2],0.4% (inactive)
same,viability decrease,[3],-4.6% (inactive)
same,tube area decrease,[4],13.6% (inactive)
same,GLP1 secretion stimulation,[5],-1.3% (inactive)
same,inhibition of viability,[6],-5% (inactive)
same,viability decrease (inhibition),[7],-2.7% (inactive)
same,viability decrease (inhibition),[8],-11.2% (inactive)
same,outcome,[11],inactive
same,outcome,[17],inactive
same,outcome,[13],inactive
CCCCc1oc2ccc(NS(C)(=O)=O)cc2c1C(=O)c1ccc(OCCCN(CCCC)CCCC)cc1,nuclear beta-catenin stimulation,[1]; at 10 µM,-3.1% (inactive)
same,nuclear beta-catenin stimulation,"[1]; stimulation, at 2 µM",2%
same,insulin secretion stimulation,[2],2.1% (inactive)
same,viability decrease,[3],99.1% (active)
same,tube area decrease,[4],109% (active)
same,GLP1 secretion stimulation,[5],-5.9% (inactive)
same,inhibition of viability,[6],99.3% (active)
same,viability decrease (inhibition),[7],102% (active)
same,viability decrease (inhibition),[8],101% (active)
same,AC50,[9],18.7 µM (active)
same,AC50,[10],7.43 µM (active)
same,AC50,[12],13.2 µM (active)
same,AC50,[17],10.5 µM (active)
same,IC50,[13],10.5 µM (active)
same,fold change,[14]; [20],1.3 (inactive) and 0.866 (inactive)
same,fold change,[14]; [21],0.545 and 1.08
same,cell count,[14]; [22],1680 and 3440
same,cell count,[14]; [23],1290 and 3970
same,z-score,[18]; [24],-1.62 and -0.663 (inactive)
same,z-score,[18]; [25],1.98 and -1.01
same,z-score,[15],-2.66 (inactive)
Cc1cc2c(cc1CC(=O)c1sccc1S(=O)(=O)Nc1onc(C)c1Cl)OCO2,nuclear beta-catenin stimulation,[1]; at 10 µM,1.6% (inactive)
same,nuclear beta-catenin stimulation,"[1]; stimulation, at 2 µM",3%
same,insulin secretion stimulation,[2],-0.3% (inactive)
same,viability decrease,[3],2.7% (inactive)
same,tube area decrease,[4],-20.9% (inactive)
same,GLP1 secretion stimulation,[5],2.9% (inactive)
same,inhibition of viability,[6],20.9% (inactive)
same,viability decrease (inhibition),[7],6.8% (inactive)
same,viability decrease (inhibition),[8],-17.2% (inactive)
same,outcome,[11],inactive
same,AC50,[17],26.3 µM (active)
same,fold change,[14]; [20],0.871 (inactive)
same,fold change,[14]; [21],0.772
same,cell count,[14]; [22],7800
same,cell count,[14]; [23],8950
same,z-score,[18]; [24],-0.207 (inactive)
same,z-score,[18]; [25],-0.0127
C[C@]12CCC(=O)C=C1[C@@H]1C[C@@H]1[C@H]1[C@@H]3[C@@H]4C[C@@H]4[C@@]4(CCC(=O)O4)[C@@]3(C)CC[C@@H]12,nuclear beta-catenin stimulation,[1]; at 10 µM,1.8% (inactive)
same,nuclear beta-catenin stimulation,"[1]; stimulation, at 2 µM",3%
same,insulin secretion stimulation,[2],1.5% (inactive)
same,viability decrease,[3],2.2% (inactive)
same,tube area decrease,[4],2.8% (inactive)
same,GLP1 secretion stimulation,[5],3.8% (inactive)
same,inhibition of viability,[6],27.4% (inactive)
same,viability decrease (inhibition),[7],-2.6% (inactive)
same,viability decrease (inhibition),[8],3.1% (inactive)
same,outcome,[9],inactive
same,outcome,[19],inactive
same,outcome,[12],inactive
same,outcome,[17],inactive
same,outcome,[13],inactive
N=C(N)c1ccc2cc(OC(=O)c3ccc(N=C(N)N)cc3)ccc2c1,nuclear beta-catenin stimulation,[1]; at 10 µM,0% (inactive)
same,nuclear beta-catenin stimulation,"[1]; stimulation, at 2 µM",0.3%
same,insulin secretion stimulation,[2],1.85% (inactive)
same,viability decrease,[3],4.1% (inactive)
same,tube area decrease,[4],-18% (inactive)
same,GLP1 secretion stimulation,[5],2.8% (inactive)
same,inhibition of viability,[6],30.6% (inactive)
same,viability decrease (inhibition),[7],36.9% (inactive)
same,viability decrease (inhibition),[8],1.2% (inactive)
same,outcome,[9],inactive
same,outcome,[19],inactive
same,outcome,[10],inactive
same,outcome,[11],inactive
same,outcome,[12],inactive
same,outcome,[17],inactive
same,outcome,[13],inactive
same,fold change,[14]; [20],1.02 (inactive) and 0.918 (inactive)
same,fold change,[14]; [21],1.3 and 0.971
same,cell count,[14]; [22],3730 and 5820
same,cell count,[14]; [23],3670 and 6340
same,z-score,[18]; [24],-0.205 (inactive)
same,z-score,[18]; [25],0.234
Cc1ccccc1C(=O)Nc1ccc(C(=O)N2CCCC(O)c3cc(Cl)ccc32)c(C)c1 (configuration not stated),nuclear beta-catenin stimulation,[1]; at 10 µM,3.2% (inactive)
same,nuclear beta-catenin stimulation,"[1]; stimulation, at 2 µM",1.4%
same,insulin secretion stimulation,[2],0.15% (inactive)
same,viability decrease,[3],52.2% (active)
same,tube area decrease,[4],3.5% (inactive)
same,GLP1 secretion stimulation,[5],2% (inactive)
same,inhibition of viability,[6],38.9% (inactive)
same,viability decrease (inhibition),[7],15.2% (inactive)
same,viability decrease (inhibition),[8],21.9% (inactive)
same,outcome,[9],inactive
same,outcome,[10],inactive
same,outcome,[11],inactive
same,outcome,[12],inactive
same,outcome,[17],inactive
same,outcome,[13],inactive
same,fold change,[14]; [20],0.834 (inactive) and 0.856 (inactive)
same,fold change,[14]; [21],0.412 and 0.955
same,cell count,[14]; [22],8090 and 8960
same,cell count,[14]; [23],9700 and 10500
same,z-score,[18]; [24],0.131 (inactive) and -0.387 (inactive)
same,z-score,[18]; [25],-0.17 and 0.558
same,z-score,[15],0.835 (inactive)
CC(C(=O)O)c1ccc2c(c1)CC(=O)c1ccccc1S2 (configuration not stated),nuclear beta-catenin stimulation,[1]; at 10 µM,-0.5% (inactive)
same,nuclear beta-catenin stimulation,"[1]; stimulation, at 2 µM",-1.2%
same,insulin secretion stimulation,[2],5.5% (inactive)
same,viability decrease,[3],-7.1% (inactive)
same,tube area decrease,[4],2.5% (inactive)
same,GLP1 secretion stimulation,[5],-2% (inactive)
same,inhibition of viability,[6],-2.7% (inactive)
same,viability decrease (inhibition),[7],21.1% (inactive)
same,viability decrease (inhibition),[8],7.9% (inactive)
same,AC50,[9],0.0059 µM (active)
same,outcome,[11],inactive
same,outcome,[13],inactive
same,fold change,[14]; [20],0.901 (inactive)
same,fold change,[14]; [21],0.594
same,cell count,[14]; [22],9750
same,cell count,[14]; [23],10800
same,z-score,[18]; [24],-0.314 (inactive)
same,z-score,[18]; [25],0.988

# — PubChem BioAssay
